According to the supplement of paper PMC8728848:
The full list was thinned out, with the strongest signals kept by preference.

Legend:
Assay in all cases: glycan array binding signal (z-score within array); higher = stronger binding
Conditions in all cases: glycan notation: IUPAC condensed, linker removed
[1] = target: Fuc(a1-2)Gal(b1-3)GlcNAc(b1-2)Man(a1-3)[Fuc(a1-2)Gal(b1-3)GlcNAc(b1-2)Man(a1-6)]Man(b1-4)GlcNAc(b1-4)GlcNAc
Procedure, shortened: (§1)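 Negative Z-scores can be read as non-binding. The Z-score is calculated within each array and then averaged across arrays of one protein sequence at different concentrations or buffers and across linkers. Arrays, 3228 in all, were curated from the Consortium for Functional Glycomics database and kept only where the protein sequence was available.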

[2] = target: Fuc(a1-2)Gal(b1-4)GlcNAc(b1-2)Man(a1-3)[Fuc(a1-2)Gal(b1-4)GlcNAc(b1-2)Man(a1-6)]Man(b1-4)GlcNAc(b1-4)GlcNAc
Procedure, shortened: as §1

[3] = target: Fuc(a1-2)Gal(b1-4)[Fuc(a1-3)]GlcNAc(b1-2)Man(a1-3)[Fuc(a1-2)Gal(b1-4)[Fuc(a1-3)]GlcNAc(b1-2)Man(a1-6)]Man(b1-4)GlcNAc(b1-4)GlcNAc
Procedure, shortened: as §1

[4] = target: Fuc(a1-2)[Gal(a1-3)]Gal(b1-4)GlcNAc(b1-2)Man(a1-3)[Fuc(a1-2)[Gal(a1-3)]Gal(b1-4)GlcNAc(b1-2)Man(a1-6)]Man(b1-4)GlcNAc(b1-4)GlcNAc
Procedure, shortened: as §1

[5] = target: Fuc(a1-2)[GalNAc(a1-3)]Gal(b1-4)GlcNAc(b1-2)Man(a1-3)[GalNAc(a1-3)[Fuc(a1-2)]Gal(b1-4)GlcNAc(b1-2)Man(a1-6)]Man(b1-4)GlcNAc(b1-4)GlcNAc
Procedure, shortened: as §1

[6] = target: Fuc(a1-3)[Gal(b1-4)]Glc6S
Procedure, shortened: as §1

[7] = target: Fuc(a1-3)[Gal(b1-4)]GlcNAc
Procedure, shortened: as §1

[8] = target: Fuc(a1-3)[Gal(b1-4)]GlcNAc(b1-2)Man(a1-3)[Fuc(a1-3)[Gal(b1-4)]GlcNAc(b1-2)Man(a1-6)]Man(b1-4)GlcNAc(b1-4)GlcNAc
Procedure, shortened: as §1

[9] = target: Fuc(a1-3)[Gal3S(b1-4)]GlcNAc
Procedure, shortened: as §1

[10] = target: Gal(a1-6)Glc
Procedure, shortened: as §1

[11] = target: Gal(b1-3)Gal(b1-4)GlcNAc(b1-2)Man(a1-3)[Gal(b1-3)Gal(b1-4)GlcNAc(b1-2)Man(a1-6)]Man(b1-4)GlcNAc(b1-4)GlcNAc
Procedure, shortened: as §1

[12] = target: Gal(b1-3)[Neu5Ac(a2-6)]GalNAc
Procedure, shortened: as §1

[13] = target: Gal(b1-4)GalNAc(b1-3)[Fuc(a1-2)]Gal(b1-4)GlcNAc
Procedure, shortened: as §1

[14] = target: Gal(b1-4)Glc
Procedure, shortened: as §1

[15] = target: Gal(b1-4)GlcNAc(b1-2)Man(a1-3)[Man(a1-6)]Man(b1-4)GlcNAc(b1-4)GlcNAc
Procedure, shortened: as §1

[16] = target: Gal(b1-4)GlcNAc(b1-3)Gal(b1-4)GlcNAc
Procedure, shortened: as §1

[17] = target: Gal3S(b1-4)[Fuc(a1-3)]Glc
Procedure, shortened: as §1

[18] = target: Gal4S(b1-4)GlcNAc
Procedure, shortened: as §1

[19] = target: Gal6S(b1-4)GlcNAc
Procedure, shortened: as §1

[20] = target: GalNAc(b1-4)GlcNAc(b1-2)Man(a1-3)[GalNAc(b1-4)GlcNAc(b1-2)Man(a1-6)]Man(b1-4)GlcNAc(b1-4)GlcNAc
Procedure, shortened: as §1

[21] = target: GlcA(b1-6)Gal
Procedure, shortened: as §1

[22] = target: GlcNAc(a1-4)Gal(b1-4)GalNAc
Procedure, shortened: as §1

[23] = target: GlcNAc(a1-4)Gal(b1-4)GlcNAc(b1-3)Gal(b1-4)GlcNAc
Procedure, shortened: as §1

[24] = target: GlcNAc(b1-2)Man(a1-3)[GlcNAc(b1-2)Man(a1-6)]Man(b1-4)GlcNAc(b1-4)GlcNAc
Procedure, shortened: as §1

[25] = target: Man(a1-3)[Man(a1-6)]Man(b1-4)GlcNAc(b1-4)GlcNAc
Procedure, shortened: as §1

[26] = target: Neu5Ac(a2-3)Gal(b1-3)GalNAc
Procedure, shortened: as §1

[27] = target: Neu5Ac(a2-3)Gal(b1-3)[Fuc(a1-4)]GlcNAc(b1-3)Gal(b1-4)[Fuc(a1-3)]GlcNAc
Procedure, shortened: as §1

[28] = target: Neu5Ac(a2-3)Gal(b1-4)[Fuc(a1-3)]GlcNAc(b1-6)[Gal(b1-3)]GalNAc
Procedure, shortened: as §1

[29] = target: Neu5Ac(a2-6)Gal(b1-4)GlcNAc
Procedure, shortened: as §1

[30] = target: Fuc(a1-2)[Gal(a1-4)]Gal(b1-4)GlcNAc
Procedure, shortened: as §1

[31] = target: Fuc(a1-3)[Gal(b1-4)]GlcNAc(b1-4)Gal(b1-4)[Fuc(a1-3)]GlcNAc(b1-4)Gal(b1-4)[Fuc(a1-3)]GlcNAc
Procedure, shortened: as §1

[32] = target: Gal(a1-3)Gal
Procedure, shortened: as §1

[33] = target: Gal(a1-3)Gal(b1-3)GlcNAc(b1-2)Man(a1-3)[Gal(a1-3)Gal(b1-3)GlcNAc(b1-2)Man(a1-6)]Man(b1-4)GlcNAc(b1-4)GlcNAc
Procedure, shortened: as §1

[34] = target: Gal(a1-4)Gal(b1-4)GlcNAc(b1-2)Man(a1-3)[Gal(a1-4)Gal(b1-4)GlcNAc(b1-2)Man(a1-6)]Man(b1-4)GlcNAc(b1-4)GlcNAc
Procedure, shortened: as §1

[35] = target: Gal(b1-2)Gal
Procedure, shortened: as §1

[36] = target: Gal(b1-3)[GlcNAc(b1-6)]GalNAc
Procedure, shortened: as §1

[37] = target: Gal(b1-4)GlcNAc(b1-2)Man(a1-3)Man(b1-4)GlcNAc(b1-4)GlcNAc
Procedure, shortened: as §1

[38] = target: Gal(b1-4)GlcNAc(b1-2)Man(a1-3)[Gal(b1-4)GlcNAc(b1-2)Man(a1-6)]Man(b1-4)GlcNAc(b1-4)GlcNAc
Procedure, shortened: as §1

[39] = target: Gal(b1-4)GlcNAc(b1-2)Man(a1-3)[GlcNAc(b1-2)Man(a1-6)]Man(b1-4)GlcNAc(b1-4)GlcNAc
Procedure, shortened: as §1

[40] = target: Gal(b1-4)GlcNAc(b1-3)GalNAc
Procedure, shortened: as §1

[41] = target: Gal3S(b1-3)GalNAc
Procedure, shortened: as §1

[42] = target: Gal3S6S(b1-4)GlcNAc6S
Procedure, shortened: as §1

[43] = target: Gal6S(b1-4)GlcNAc6S
Procedure, shortened: as §1

[44] = target: GalNAc(a1-3)Gal
Procedure, shortened: as §1

[45] = target: GlcNAc(a1-4)Gal(b1-3)GlcNAc
Procedure, shortened: as §1

[46] = target: GlcNAc(a1-4)Gal(b1-4)GlcNAc
Procedure, shortened: as §1

[47] = target: GlcNAc(a1-6)Gal(b1-4)GlcNAc
Procedure, shortened: as §1

[48] = target: Man(a1-3)[Man(a1-6)]Man(a1-6)[Man(a1-2)Man(a1-3)]Man(b1-4)GlcNAc(b1-4)GlcNAc
Procedure, shortened: as §1

[49] = target: Neu5Ac(a2-3)Gal(b1-4)GlcNAc(b1-6)[Neu5Ac(a2-3)Gal(b1-3)]GalNAc
Procedure, shortened: as §1

[50] = target: Neu5Ac(a2-3)Gal(b1-4)[Fuc(a1-3)]GlcNAc(b1-3)GalNAc
Procedure, shortened: as §1

[51] = target: Neu5Ac(a2-3)Gal6S(b1-4)GlcNAc
Procedure, shortened: as §1

[52] = target: Neu5Ac(a2-3)GalNAc
Procedure, shortened: as §1

[53] = target: Neu5Ac(a2-6)Gal(b1-4)GlcNAc(b1-3)Gal(b1-4)GlcNAc(b1-3)Gal(b1-4)GlcNAc
Procedure, shortened: as §1

[54] = target: Neu5Ac(b1-6)GalNAc
Procedure, shortened: as §1

[55] = target: Neu5Gc(a2-6)GalNAc
Procedure, shortened: as §1

B1: Neuropilin-1 (Homo sapiens), O14786 (protein)
chain: FKCMEALGMESGEIHSDQITASSQYSTNWSAERSRLNYPENGWTPGEDSYREWIQVDLGLLRFVTAVGTQGAISKETKKKYYVKTYKIDVSSNGEDWITIKEGNKPVLFQGNTNPTDVVVAVFPKPLITRFVRIKPATWETGISMRFEVYGCKITDYPCSGMLGMVSGLISDSQITSSNQGDRNWMPENIRLVTSRSGWALPPAPHSYINEWLQIDLGEEKIVRGIIIQGGKHRENKVFMRKFKIGYSNNGSDWKMIMDDSKRKAKSFEGNNNYDTPELRTFPALSTRFIRIYPERATHGGLGLRMELLGCEVE
In the case of B1, the “glycan array binding signal (z-score)” value [1] is reported as 1.14, the “glycan array binding signal (z-score)” value [2] is reported as 5.83 and the “glycan array binding signal (z-score)” value [3] is reported as 4.73. The “glycan array binding signal (z-score)” value [4] was 6.43, the “glycan array binding signal (z-score)” value [5] was 5.34 and the “glycan array binding signal (z-score)” value [6] was 0.455. The “glycan array binding signal (z-score)” value [7] was -0.168, the “glycan array binding signal (z-score)” value [8] was 10.4 and the “glycan array binding signal (z-score)” value [9] was -0.158. For the same binder, the “glycan array binding signal (z-score)” value [10] was -0.168, the “glycan array binding signal (z-score)” value [11] was 6.05 and the “glycan array binding signal (z-score)” value [12] was -0.23. For the same binder, the “glycan array binding signal (z-score)” value [13] was -0.281, the “glycan array binding signal (z-score)” value [14] was -0.292 and the “glycan array binding signal (z-score)” value [15] was -0.228. The “glycan array binding signal (z-score)” value [16] was -0.228, the “glycan array binding signal (z-score)” value [17] was 0.036 and the “glycan array binding signal (z-score)” value [18] was -0.235. The “glycan array binding signal (z-score)” value [19] was -0.225, the “glycan array binding signal (z-score)” value [20] was 0.263 and the “glycan array binding signal (z-score)” value [21] was -0.189. For the same binder, the “glycan array binding signal (z-score)” value [22] was 1.27, the “glycan array binding signal (z-score)” value [23] was -0.004 and the “glycan array binding signal (z-score)” value [24] was -0.176. For the same binder, the “glycan array binding signal (z-score)” value [25] was -0.133, the “glycan array binding signal (z-score)” value [26] was -0.216 and the “glycan array binding signal (z-score)” value [27] was 0.065. The “glycan array binding signal (z-score)” value [28] was 0.942 and the “glycan array binding signal (z-score)” value [29] was -0.254.

B2: CLEC-1 (Homo sapiens), Q9NZH3 (protein)
chain: MQAKYSSTRDMLDDDGDTTMSLHSQASATTRHPEPRRTEHRAPSSTWRPVALTLLTLCLVLLIGLAAWGLLFFQYYQLSNTGQDTISQMEERLGNTSQELQSLQVQNIKLAGSLQHVAEKLCRELYNKAGAHRCSPCTEQWKWHGDNCYQFYKDSKSWEDCKYFCLSENSTMLKINKQEDLEFAASQSYSEFFYSYWTGLLRPDSGKAWLWMDGTPFTSELFHIIIDVTSPRSRDCVAILNGMIFSKDCKELKRCVCERRAGMVKPESLHVPPETLGEGD
With B2 the “glycan array binding signal (z-score)” value [1] was 6.09, the “glycan array binding signal (z-score)” value [30] was -0.046 and the “glycan array binding signal (z-score)” value [31] was 0.063. For the same binder, the “glycan array binding signal (z-score)” value [32] was -0.376, the “glycan array binding signal (z-score)” value [33] was 3.16 and the “glycan array binding signal (z-score)” value [34] was 5.92. For the same binder, the “glycan array binding signal (z-score)” value [35] was -0.482, the “glycan array binding signal (z-score)” value [36] was -0.033 and the “glycan array binding signal (z-score)” value [37] was 1.79. The “glycan array binding signal (z-score)” value [38] was 0.112, the “glycan array binding signal (z-score)” value [39] was -0.583 and the “glycan array binding signal (z-score)” value [15] was 11. For the same binder, the “glycan array binding signal (z-score)” value [40] was -0.261, the “glycan array binding signal (z-score)” value [41] was -0.341 and the “glycan array binding signal (z-score)” value [42] was 3.17. For the same binder, the “glycan array binding signal (z-score)” value [43] was 0.66, the “glycan array binding signal (z-score)” value [44] was -0.34 and the “glycan array binding signal (z-score)” value [45] was -0.516. For the same binder, the “glycan array binding signal (z-score)” value [22] was -0.035, the “glycan array binding signal (z-score)” value [46] was 2.86 and the “glycan array binding signal (z-score)” value [47] was 2.11. The “glycan array binding signal (z-score)” value [48] was 0.433, the “glycan array binding signal (z-score)” value [49] was -0.142 and the “glycan array binding signal (z-score)” value [50] was 2.82. For the same binder, the “glycan array binding signal (z-score)” value [51] was -0.086, the “glycan array binding signal (z-score)” value [52] was -0.178 and the “glycan array binding signal (z-score)” value [53] was -0.43. For the same binder, the “glycan array binding signal (z-score)” value [54] was -0.392 and the “glycan array binding signal (z-score)” value [55] was -0.297.
